In PubChem BioAssay (NCATS):
Results filed as inconclusive are left out. Activity calls are given as the source filed them. Calls follow the shape of the dose curve; as a rule, active = well fitted cell-killing curve with a large enough effect; inconclusive = small, poorly fitted or top-dose-only effect, or effect the other way; inactive = flat fitted curve, though single readings scatter.

These molecules were tested on CAOV3 (assay: Primary qHTS to identify gynecologic anti-cancer compounds using libraries of approved drugs and bioactive compounds (AID 1345084; also: nearly all actives have a fitted effect of over 55% in size)). Details: Gynecologic cancer cell panel viability, ATPlite luminescence, 48 h; series mostly up to 57.5 µM; activity change, negative = cytotoxicity: at the top concentration.
From the text: National Center for Advancing Translational Sciences [NCATS] Assay Overview: Chemotherapeutic drug responses vary from cancer to cancer and from patient to patient. These variations could be caused by a number of factors including patient genomic background, tumor mutations, tumor heterogeneity, and aspects of drug treatment. Chemotherapeutic drug resistance is also a common issue and can lead to ineffective treatment and patient death. Here we have profiled the cell killing effects of thousands of compounds to characterize the responses in three gynecological cancers, identify cancer-selective compounds, and understand the diversity of responses to these compounds from pan-cancer suppressors to single cell line selective compounds. In this assay, we screened a 7,914 compound drug library that included approved drug and bioactive compounds in six ovarian, three cervical, and […] placental cancer cell lines using the ATPlite assay for cell viability. […] The cervical cancer cell lines included HeLa, Ca Ski, and C-33 A. The placental cancer cell lines included JEG-3. HEK 293T cells were used as the control cell line to determine the selectivity index. ATPlite is a luminescence based assay reliant on the conversion of a luciferase substrate to light in the presence of ATP. As a cytotoxic compound will suppress growth and decrease the number of cells, the concentration of ATP will decrease, and less light signal will be detected in the well.
Assay Protocol Summary: 1,000 cells in 4 uL of media were dispensed into white, solid bottom 1536-well plates using a Multidrop Combi (Thermo Scientific). The Assay plates were incubated for 16 hours at 37 C with 5% CO2 in assay plates, followed by the addition of 23 nL of DMSO or drug dissolved in DMSO. Each compound was assayed in five concentrations (0.092, 0.46, 2.3, 11.5, and 57.5 uM), using the automated Wako 1536 Pin Tool workstation and incubated at 37 C with 5% CO2 48 hours. 4 uL of ATPlite, the ATP monitoring reagent, was then added to the each well of the assay plates using the Multidrop Combi reagent dispenser followed by incubation for 15 minutes at room temperature. The resulting luminescence was measured using the ViewLux plate reader.
% is scaled to controls: 0 for no effect and ±100 for the full control effect.

Row | SMILES | activity change, negative = cytotoxicity
1 | Clc1cccc(C(c2ccc3nc[nH]c3c2)n2ccnc2)c1 (stereo not given) | 18.7% (inactive)
2 | C[C@H]1[C@H]2CC[C@H]3[C@@H]4CC=C5C[C@@H](N(C)C)CC[C@]5(C)[C@H]4CC[C@]23CN1C | -10.5% (inactive)
3 | NC(=O)C1(N2CCCCC2)CCN(CCCC(=O)c2ccc(F)cc2)CC1 | 6.13% (inactive)
4 | CNCCc1ccccn1 | 5.63% (inactive)
5 | Cc1ccc(S(=O)(=O)NC(=O)NC2CCCC2)cc1 | 13.3% (inactive)
6 | C/C=C/C=N/NC(=O)c1ccncc1 | -9.27% (inactive)
7 | CCCCCCCCCCCCCCC[C@H](O)[C@@H](N)CO | -0.565% (inactive)
8 | N[C@H](C(=O)O)[C@@H](O)c1ccc(O)c(O)c1 | -24.1% (inactive)
9 | CC(C)(C)NC[C@H](O)COc1nsnc1N1CCOCC1 | 6.18% (inactive)
10 | CCCCCCCCOc1ccc(C(=O)c2ccccc2)c(O)c1 | 3.42% (inactive)
11 | COc1ccc(C(Cl)=C(c2ccc(OC)cc2)c2ccc(OC)cc2)cc1 | -12.8% (inactive)
12 | COc1cc(C)nc(-n2nc(C)cc2OC)n1 | -2.58% (inactive)
13 | CCN(CC)CCOC(=O)C(Cc1cccc2ccccc12)CC1CCCO1 (stereo not given) | -16.1% (inactive)
14 | O=C(NC1CCN(CCc2c[nH]c3ccccc23)CC1)c1ccccc1 | 6.44% (inactive)
15 | COc1cc(C(=O)N2CCCCCCC2)cc(OC)c1OC | 1.77% (inactive)
16 | FC1(F)C(F)(F)C(F)(F)C2(F)C(F)(F)C(F)(F)C(F)(F)C(F)(F)C2(F)C1(F)F (stereo not given) | -6.64% (inactive)
17 | CC(=O)N[C@@H](CCC(=O)O)C(=O)O | 3.91% (inactive)
18 | CCN1CCN(C(=O)N[C@@H](C(=O)N[C@@H]2C(=O)N3C(C(=O)O)=C(CSc4nnnn4C)CS[C@H]23)c2ccc(O)cc2)C(=O)C1=O | 14.6% (inactive)
19 | CCN(CC)CCOC(=O)C1(c2ccccc2)CCCC1 | -7.74% (inactive)
20 | O=C(CCN1CCN2CCCC2C1)N1c2ccccc2Sc2ccc(Cl)cc21 (stereo not given) | 1.75% [at 25.3 µM] (inactive)

Row | SMILES | activity change, negative = cytotoxicity
21 | CC(=O)Nc1ccc(OCC(O)CNC(C)C)cc1 (stereo not given) | 4.8% (inactive)
22 | CC(C)Cn1cnc2c1c(=O)n(C)c(=O)n2C | 7.8% (inactive)
23 | O=C(O)c1ccc(S(=O)(=O)N(Cl)Cl)cc1 | 5.27% (inactive)
24 | CC[C@H](c1ccc(O)cc1)[C@@H](CC)c1ccc(O)cc1 | -12.6% (inactive)
25 | CCCCOC(=O)CC(CC(=O)OCCCC)(OC(C)=O)C(=O)OCCCC | 10.1% (inactive)
26 | C[N+]1(CC2COC(c3ccccc3)(C3CCCCC3)O2)CCCCC1 (stereo not given) | -29.6% (inactive)
27 | CC1CCc2c(N3CCC(O)CC3)c(F)cc3c(=O)c(C(=O)O)cn1c23 (stereo not given) | 2.02% (inactive)
28 | CC(=O)NCCCCCC(=O)O | 3.25% (inactive)
29 | CCc1oc2ccccc2c1C(=O)c1cc(Br)c(O)c(Br)c1 | 2.56% (inactive)
30 | O=C(O)C(Cc1cc(I)c(O)c(I)c1)c1ccccc1 (stereo not given) | -28.7% (inactive)
31 | CCCN(CCc1cccs1)[C@H]1CCc2c(O)cccc2C1 | -9.2% (inactive)
32 | CCCCCCCCCCCCOCCOCCOCCOCCOCCOCCOCCOCCOCCO | -9.3% (inactive)
33 | COc1ccc(-c2cc(C(F)F)nn2-c2ccc(S(N)(=O)=O)cc2)cc1F | 4.39% (inactive)
34 | Cc1ccc(O)c([C@H](CCN(C(C)C)C(C)C)c2ccccc2)c1 | -29.5% (inactive)
35 | COC(=O)C(c1ccccc1Cl)N1CCc2sccc2C1 (stereo not given) | 15.7% (inactive)
36 | COc1ccc(C(=O)c2ccccc2)c(O)c1 | 1.86% (inactive)
37 | CC(=O)Nc1ncc([N+](=O)[O-])s1 | 0% (inactive)
38 | Cc1nc(-c2ccc(Cl)cc2)oc1COC(C)(C)C(=O)O | 5.42% (inactive)
39 | CC(C)NCC(O)c1ccc2ccccc2c1 (stereo not given) | 16.5% (inactive)
40 | NC(=O)n1c(O)c(C(=O)c2cccs2)c2cc(Cl)ccc21 | 0.286% (inactive)
